Compounds with a hit are over-represented: about 1.7% of the library has one in this group of screens.
Glyco luc inh: increase of ERlucT glycosylation luciferase signal, primary screen, N-linked glycosylation inhibitor project, D54 ERlucT cells, luminescence, set 2; reporter increase, % at 12.5 µM; AID 588692, 2011; D54 ERlucT glycosylation luciferase reporter, 24 h; percent of 100 nM tunicamycin response; 360,000 tested, 0.23% active;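 active means mean luciferase reporter signal, scaled so untreated is 0 and the glycosylation-blocking control 100, at or above a set limit in every replicate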;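 further: luciferase carries N-glycosylation sites so blocking glycosylation raises the light; 0% = median of neutral control wells and 100% = median of 100 nM tunicamycin wells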
aDG glyco act: activators of alpha-DG glycosylation, primary screen, uHTS, Pro5-aDG cells, AlphaScreen; alpha-DG glycosylation AlphaScreen (IIH6); 0% Pro5, 100% B10-LARGE cell signal; activation, % at 10 µM; 360,000 tested, 0.22% active; AID 624168, 2012;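 active means activation of at least 8% versus controls, or a plate z-score of at least 8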;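 further: Pro5 are CHO cells carrying HIG-tagged alpha-DG that lacks glycosylation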
Cardio protect: cardioprotection against H2O2-induced cell death, primary screen, uHTS, H9c2 cells, ATPLite luminescence; H9c2 cardiomyocytes, H2O2 injury protection, 2 h; AID 588492, 2011; protection from H2O2 cell death, % at 20 µM; 360,000 tested, 0.63% active;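 active means compounds giving at least 50% protection of heart cells from peroxide-induced death in the single-dose screen, raw or plate-pattern-corrected value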;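 further: 0% = DMSO wells with peroxide and 100% = DMSO wells without peroxide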
ARNT TACC3 PPI: disruptors of ARNT/TACC3 protein interaction, primary screen, biochemical, AlphaScreen, single concentration; 390,000 tested, 0.66% active; AlphaScreen His-ARNT PAS-B/GST-TACC3 binding, luminescence; TACC3 fragment carries E629A point mutation; inhibition, % at 9.99 µM;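 active means mean inhibition of replicates at least 50% and at least half of replicates each reaching 50%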;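 further: 0% = complete ARNT plus TACC3 wells and 100% = ARNT alone without TACC3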
Vif imaging: HIV Vif self-association inhibitors, primary screen, imaging, HEK293T, single point; inhibition, % at 7.49 µM; 340,000 tested, 0.35% active; HEK293T cells, Vif self-association by quenched fluorescence, 24 h; AID 602346, 2012; in the data active means inhibition above about 50%, passing the limit was not always enough
Active calls of the source: *.

O=[N+]([O-])c1ccc(O)c([N+](=O)[O-])c1 was read as Glyco luc inh -1, aDG glyco act 0, Cardio protect -14, ARNT TACC3 PPI -3 and Vif imaging -20.
Screening O=C(Cc1cccnc1)N1CCCCN2[C@H](CO)[C@H](c3ccc(/C=C/c4ccccc4)cc3)[C@H]2C1 returned ARNT TACC3 PPI 1.
CCCN1CCc2cccc3c2[C@H]1Cc1ccc(O)c(O)c1-3 was read as Glyco luc inh -2, aDG glyco act 0, Cardio protect 51*, ARNT TACC3 PPI 6 and Vif imaging -3.
`O=C(Cc1ccncc1)N1CCCCN2[C@H](C1)[C@H](c1ccc(C#CC3(O)CCCC3)cc1)[C@@H]2CO` gave ARNT TACC3 PPI 8.
`COCC(=O)N1[C@@H]2Cn3c(ccc(C4=CCCC4)c3=O)[C@H]1[C@@H](C(=O)OC)[C@@H]2CO` gave ARNT TACC3 PPI -5.
O=C1NC(=O)C(Nc2ccc(Cl)c(Cl)c2)C(=O)N1 was read as Glyco luc inh 1, aDG glyco act 0, Cardio protect 6, ARNT TACC3 PPI 25* and Vif imaging 27.
`O=P(Nc1ccccc1)(Nc1ccccc1)Oc1ccccc1` gave Glyco luc inh -1, aDG glyco act 0, Cardio protect 6 and Vif imaging 5.
Cc1ccc(-c2nc(N(C)C3CCN(C)CC3)c3ccccc3n2)cc1 was read as Glyco luc inh 49*, aDG glyco act 0, Cardio protect 20 and ARNT TACC3 PPI 4.
COC(=O)[C@H]1[C@H](CO)[C@H]2Cn3c(ccc(-c4ccccc4F)c3=O)[C@@H]1N2Cc1ccncc1 was read as ARNT TACC3 PPI 3.
For CCS(=O)(=O)Nc1cccc(C(=C2CCCCC2)c2cnc[nH]2)c1 the results were Glyco luc inh 11, aDG glyco act 0, Cardio protect -13, ARNT TACC3 PPI 6 and Vif imaging 69*.
`CN1CCC(N(C)c2ncnc3ccc(Br)cc23)CC1` gave Glyco luc inh -5, aDG glyco act 0, Cardio protect 9, ARNT TACC3 PPI -7 and Vif imaging -7.
COC(=O)[C@H]1[C@H](CO)[C@H]2Cn3c(ccc(-c4ccccc4F)c3=O)[C@@H]1N2 was read as ARNT TACC3 PPI 0.
`CC(=NCCCn1ccnc1)c1c(O)n(-c2ccccc2)c(=O)[nH]c1=O` gave Glyco luc inh 1, aDG glyco act 0, Cardio protect -3, ARNT TACC3 PPI 11 and Vif imaging -4.
Screening C=C1[C@@H](C)[C@H]2[C@H](Cc3ccccc3)NC(=O)[C@]23OC(=O)/C=C/[C@H](O)CCC[C@@H](C)C/C=C/[C@H]3[C@@H]1O returned Glyco luc inh -8, aDG glyco act 0, Cardio protect 79*, ARNT TACC3 PPI 0 and Vif imaging -8.
O=c1[nH]c(O)c(N=Nc2cc([N+](=O)[O-])ccc2O)c(=O)[nH]1 was read as Glyco luc inh -1, aDG glyco act 0, Cardio protect 10, ARNT TACC3 PPI 57* and Vif imaging 6.
For N#Cc1cccc(-c2ccc([C@@H]3[C@@H](CO)N4CCCCN(C(=O)Cc5ccccc5)C[C@@H]34)cc2)c1 the results were ARNT TACC3 PPI -5.
For COc1ccc(P2(=O)Nc3ccccc3N2)cc1 the results were Glyco luc inh -1, aDG glyco act -1, Cardio protect 53* and Vif imaging -4.
Screening C/C(=N\N1CCCCCC1)c1c(O)n(-c2ccc(C)cc2)c(=O)[nH]c1=O returned Glyco luc inh 2, aDG glyco act 0, Cardio protect 1, ARNT TACC3 PPI -1 and Vif imaging 68*.
`COC(=O)C1=C(c2cc3ccccc3o2)C[C@@H]2CC[C@H]1N2C(=O)N1CCOCC1` gave Glyco luc inh 36*, aDG glyco act 0, Cardio protect -8 and Vif imaging 4.
O=C(Cc1ccccn1)N1CCCCN2[C@H](CO)[C@@H](c3ccc(C#Cc4ccccc4)cc3)[C@H]2C1 was read as ARNT TACC3 PPI 15.
`O=C1NC(=O)C(=Cc2ccc(OCCOc3ccc([N+](=O)[O-])cc3)cc2)C(=O)N1` gave Glyco luc inh 2, aDG glyco act 0, Cardio protect 6, ARNT TACC3 PPI active and Vif imaging -8.
COC1/C=C/C=C(\C)Cc2cc(O)c(Cl)c(c2)N(C)C(=O)CC(OC(=O)C(C)C)C2(C)OC2C(C)C2CC1(O)NC(=O)O2 (stereo not given) was read as Glyco luc inh -14, aDG glyco act 0, Cardio protect 7, ARNT TACC3 PPI 1 and Vif imaging 64*.
Screening C=C1C(C)C2C(Cc3ccccc3)NC(=O)C23C(OC(C)=O)C=CC(C)(O)CC(C)CC=CC3C1O (stereo not given) returned Glyco luc inh 2, aDG glyco act 0, Cardio protect 6, ARNT TACC3 PPI 13 and Vif imaging -6.
c1ccc2c(c1)Sc1ccccc1N2CC1CN2CCC1CC2 (stereo not given) was read as Glyco luc inh -1, aDG glyco act 0, Cardio protect 2, ARNT TACC3 PPI 7 and Vif imaging 53*.
COC1C(O)C(C)OC(OC2C(Oc3cccc4c(O)c5c(=O)oc6ccc(C)c7c(=O)oc(c34)c5c67)OC(C)C(O)C2O)C1O (stereo not given) was read as Glyco luc inh 43*, aDG glyco act 0, Cardio protect -3, ARNT TACC3 PPI 6 and Vif imaging 51*.
Screening Cc1ccc2c(C)c3ccc4ccccc4c3c[n+]2c1 returned Glyco luc inh 37*, aDG glyco act 0, Cardio protect -12, ARNT TACC3 PPI 13 and Vif imaging -18.
COC(=O)[C@H]1[C@H](CO)[C@H]2Cn3c(ccc(-c4ccccc4)c3=O)[C@@H]1N2CC1CC1 was read as ARNT TACC3 PPI 5.
`O=P(Nc1ccccc1)(Oc1ccccc1)Oc1ccccc1` gave Glyco luc inh -1, aDG glyco act 0, Cardio protect 54*, ARNT TACC3 PPI 5 and Vif imaging 0.
`C=CCn1c(O)c(C(C)=NCCCn2ccnc2)c(=O)[nH]c1=O` gave Glyco luc inh -1, aDG glyco act 0, Cardio protect 3, ARNT TACC3 PPI 84* and Vif imaging -1.
Cc1cccc(S(=O)(=O)N2[C@@H]3c4ccc(-c5ccccc5)c(=O)n4C[C@H]2[C@H](CO)[C@H]3C(=O)O)c1 was read as ARNT TACC3 PPI -4.
For COc1ccc(-c2ccc3n(c2=O)C[C@H]2[C@H](CO)[C@@H](C(=O)O)[C@@H]3N2C(=O)c2ccccc2F)cc1 the results were ARNT TACC3 PPI 1.

High-throughput results as filed in PubChem.
